Hit rate of the full screen: of about 2,100 compounds, about 480 (23%) were called active. Roughly 5% stayed inconclusive and do not appear here.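 Rule for the calls: active = fitted curve reaches 40% activation at or below the top valid concentration, in every replicate test; inconclusive = replicate tests disagree on the call; inactive = the rest, including activity in the opposite direction.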 Only a sample is shown. Measured potencies and affinities stand elsewhere.
assay: activators raising PGC1a acetylation in cells, dose response, cell-based, cherry-picked samples, set 6 (AID 720513); settings: U2OS PGC1a acetylation AlphaLISA, overnight, 0 = neutral, -100 = inhibitor control; series mostly up to 19.5 µM; activation (acetylation increase): at the top concentration;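 note: cells made to overexpress flag tagged PGC1a plus GCN5 acetyltransferase by viral infection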

Activation (acetylation increase), inactive:
CCOC(=O)CN1C(=N)N(c2nc(NC(C)C)nc(OC)n2)CC1=O 15%, CC1CCc2sc(C(=O)Nc3nnc(SCc4ccc(F)cc4)s3)cc2C1 (stereo not drawn) 2.39%, CCc1ccc(-c2cn3nc(-c4ccccc4)cnc3n2)cc1 8.74%, COCC(=O)Nc1ccc2c(c1)OC[C@H](C)N(C(=O)c1ccccc1F)C[C@H](C)[C@H](OC)CN(C)C2=O 20.8%, OC[C@@H]1[C@H](c2ccc(/C=C/c3ccccc3)cc2)[C@H]2CN(CCC(F)(F)F)CCCCN12 -58.3%, CCCCOc1ccc(CNC(=O)NS(=O)(=O)c2ccc(OCC(C)C)cc2)cc1 3.8%, CC(C)C#Cc1ccc2c(c1)O[C@@H](CN(C)Cc1ccccc1)[C@@H](C)CN([C@@H](C)CO)S2(=O)=O -67.6%, COc1ccc(-c2cc(C(=O)O)[nH]n2)cc1OC -8.64% [at 10 µM], COc1ccc(-c2nc3ccccc3c(=O)o2)cc1OC -30.4%, O=C(Nc1ccc(N2CCN(Cc3ccccc3F)CC2)cc1)c1ccc([N+](=O)[O-])o1 -102%, Cc1ccc(C(=O)N2CCN(c3ncccn3)CC2)cc1 25.8%, N#Cc1cc(Oc2cccc3cccnc23)c(-n2nnc3ccccc32)cc1C#N -29.1%, O=C1CN(S(=O)(=O)Cc2ccccc2)C[C@@H]2[C@@H](c3ccc(C#Cc4cccc(F)c4)cc3)[C@@H](CO)N12 -26.7%, COC(=O)c1ccc(OC)c(OC2CCCC2)c1 6.85%, N#Cc1ccc(-c2ccc([C@@H]3[C@H]4CNC[C@@H]3N4Cc3ccc4c(c3)OCO4)cc2)cc1 -65%, O=C(Cc1cccnc1)N1CC(=O)N2[C@H](CO)[C@@H](c3ccc(C#CC4CCCCC4)cc3)[C@H]2C1 -1.38%, CCN(CC)C1CC(=O)N(c2ccc(Br)cc2)C1=O (stereo not drawn) 21%, COc1cccc(NC(=O)N2CCN(c3cccc(C)c3)C(C)C2)c1 (stereo not drawn) 32.5%, COC(=O)c1cc(C(=O)N2CCN(c3cccc(Cl)c3)CC2)cc([N+](=O)[O-])c1 -24.1%, O=C(c1cc([N+](=O)[O-])ccc1N1CCCC1)N1CCCC1 22.3%, COC(=O)[C@]1(Cc2ccccc2)N=C(c2ccc(OCCCO)cc2)O[C@@H]1c1ccccc1 24.2%, O=C(c1cccc(Cl)c1)N1CCN(c2ccc(N3CCOCC3)nn2)CC1 -16.9%, CCN1C(C#N)=C(C#N)N=C(C)CC1(C)C -8.91%, CC1(C(=O)Nc2cccc(C#N)c2)CCN1C(=O)CCc1ccccc1 (stereo not drawn) 27.8%, COc1cc(CN2C[C@@H]3N[C@H](C2)C3c2ccc(/C=C/c3ccccc3)cc2)cc(OC)c1 (stereo partly drawn) -94.1% [at 21 µM], O=C1C=CCCN1S(=O)(=O)/C=C/c1ccccc1 -81.8%, CO[C@H]1CN(C)C(=O)c2ccc(NC(=O)Nc3ccccc3F)cc2OC[C@@H](C)NC[C@@H]1C -2.58%, CC(=O)N(C1=C(N2CCOCC2)C(=O)c2ccccc2C1=O)c1ccc(C(=O)O)cc1 -16%, Cc1cc(C)c(C#N)c(SCC(=O)Nc2nnc(-c3ccccc3)s2)n1 12.3%, N#Cc1ccsc1NC(=O)CSc1nnc(NC2CC2)s1 1.26%, Cc1ccc2nc(C)cc(OCC(=O)O)c2c1 -0.665%, C[C@@H]1CN([C@H](C)CO)C(=O)c2cc(C#CC3CC3)cnc2O[C@H]1CN(C)C(=O)Nc1ccc(F)cc1 3.17%, Cc1[nH]c2ccc(C(C)C)cc2c1CC(=O)O 15.9%, CC(C)(C)c1ccc(C(=O)NCCN2CCOCC2)cc1 12.6%, O=C(Nc1ccc(CN2CCOCC2)cc1)c1ccc(F)cc1 8.79%, COc1ccc2c(c1)c1nc3ccccc3nc1n2CC(=O)OC(C)C 9.95%, CC(C)(C)c1ccc(OCCSc2nc3ccccc3n2CC(=O)O)cc1 6.13%, N=c1n(Cc2ccccc2)c2ccccc2n1CC(O)COc1ccc(Cl)cc1Cl (stereo not drawn) -106%, Cc1nnc(SCC(=O)N2CCC(c3noc4ccc(F)cc34)CC2)s1 -9.01%, CS(=O)c1nc(-c2ccc(Br)cc2)cc(-c2ccccc2)c1C#N (stereo not drawn) -102%, CN(C)CCCNc1cc(-c2ccccc2)nc2cc(-c3cccc(F)c3)nn12 9.3% [at 10 µM], C=CCn1c(C)cc(C(=O)Cn2ncc(Cl)c(Cl)c2=O)c1C -99%, Cc1cc(C)c(S(=O)(=O)NCC2CCC(C(=O)NCc3ccc4c(c3)OCO4)CC2)c(C)c1 (stereo not drawn) 35.8%, Cc1noc(C)c1S(=O)(=O)Nc1ccc2c(c1)C(=O)N([C@H](C)CO)C[C@@H](C)[C@H](CN(C)Cc1ccc(C(F)(F)F)cc1)O2 6.91% [at 21 µM], O=c1oc(-c2ccccc2)nc2sc3c(c12)CCC3 13.4%, CCOC(=O)c1c(C)n(C)c2cc(Br)c(O)c(O)c12 -26.6%, CCOC(=O)c1c2c(n(C)c1C)C(=O)C(=O)c1ccc(Br)cc1-2 -64%, O=C(Nc1ccc2c(c1)OCO2)N[C@H]1CC[C@H](CCNC(=O)C2CCC2)O[C@@H]1CO 20%, CCOC(=O)c1c(NC(=O)c2c(Br)cnn2CC)sc(C)c1C 24.3%, CCOC(=O)c1c(NC(=O)/C=C/C(=O)O)sc(C)c1-c1ccc(C(C)(C)C)cc1 -36.6%, CN1CCc2c(sc3c2c(NCc2ccco2)nc2nnnn23)C1 25.8%, O=C(Cc1cccc(NC(=O)C2CCCN(C(=O)c3ccccc3)C2)c1)Nc1cccc(C(=O)N2CCOCC2)c1 (stereo not drawn) 9.98%, CCn1cnc2cc(NCc3ccc(N(C)C)cc3)ccc21 24.6%, O=C(Cc1cccc(NC(=O)C2CCN(C(=O)c3ccccc3)CC2)c1)Nc1cccc(C(=O)N2CCCCC2)c1 2.11%, COc1ccc(C(=O)Nc2cc(Cl)ccc2-n2cncn2)c(OC)c1OC 26.7%, Cc1noc(/C=C/N(C)C)c1S(=O)(=O)N(C)CC(=O)NC1CCCCC1 -4.8%, CCC(=O)N1C[C@H](C)[C@H](OC)CN(C)C(=O)c2cc(NC(=O)c3cnccn3)ccc2OC[C@@H]1C 11.4%, Cc1nc2ncnn2c(C)c1CCC(=O)N1CCN(c2ccccn2)CC1 17%, O=C(c1ccccc1-c1ccccc1)N1CCN(c2ccccn2)CC1 4.85%, COc1ccc(CCNC(=O)C2CCN(C(=O)c3ccc(F)cc3)CC2)cc1OC -1.74%, COc1cccc(CNC(=O)C(=O)NCCC2CCCCN2S(=O)(=O)c2ccc(C)cc2)c1 (stereo not drawn) 40%, COc1ccc2nc(N3CCCC(C(=O)NCCCN4CCN(C)CC4)C3)sc2c1 (stereo not drawn) 38.8%, Cc1ccc(S(=O)(=O)N2CCCC2CNC(=O)c2ccc(F)c(F)c2)cc1 (stereo not drawn) 16.1%

Reference: PubChem BioAssay AID720513 (Broad Institute, 2013)
